PubChem BioAssay AID1159580 (chemical genetic matrix, 2015)
Among all 5,500 compounds or so, about 2,000 (36%) were called active. Roughly 18% stayed inconclusive and do not appear here. Cut-off read from the data, not from the text of the source: active = normalized growth mostly below about 0.91 (no sharp cut-off); inconclusive = no clear call, values can overlap the other calls; inactive = mostly above about 0.92. The list shows a part of the results.

Assay: chemical genetic growth profiling, strain panel (AID 1159580);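 note: tested at 20 µM; growth read once vehicle control cultures reached saturation at 30 °C; 1 = growth at the plate median or of vehicle wells; lower values mean less growth of the strain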
Details: S. cerevisiae deletion strains, growth OD
[1] = locus YAR019C, strain CDC15, hits give low values
[2] = locus YBL105C, strain PKC1, hits give low values
[3] = locus YBR135W, strain CKS1, hits give low values
[4] = locus YBR136W, strain MEC1, hits give low values
[5] = locus YBR160W, strain CDC28, hits give low values
[6] = locus YDL017W, strain CDC7, hits give low values
[7] = locus YDL028C, strain MPS1, hits give low values
[8] = locus YDL101C, strain DUN1, hits give low values
[9] = locus YDL108W, strain KIN28, hits give low values
[10] = locus YDL132W, strain cdc53, hits give low values
[11] = locus YDL214C, strain PRR2, hits give low values
[12] = locus YDR052C, strain DBF4, hits give low values
[13] = locus YDR054C, strain cdc34, hits give low values
[14] = locus YDR226W, strain ADK1, hits give low values
[15] = locus YDR477W, strain SNF1, hits give low values
[16] = locus YER123W, strain YCK3, hits give low values
[17] = locus YER133W, strain GLC7, hits give low values
[18] = locus YFL009W, strain cdc4, hits give low values
[19] = locus YFL029C, strain CAK1, hits give low values
[20] = locus YFR003C, strain YPI1, hits give low values
[21] = locus YFR019W, strain FAB1, hits give low values
[22] = locus YFR028C, strain CDC14, hits give low values
[23] = locus YGR040W, strain KSS1, hits give low values
[24] = locus YGR052W, strain FMP48, hits give low values
[25] = locus YGR092W, strain DBF2, hits give low values
[26] = locus YHR030C, strain SLT2, hits give low values
[27] = locus YHR079C, strain IRE1, hits give low values
[28] = locus YHR082C, strain KSP1, hits give low values
[29] = locus YHR205W, strain SCH9, hits give low values
[30] = locus YIL147C, strain SLN1, hits give low values
[31] = locus YJL095W, strain BCK1, hits give low values
[32] = locus YJL128C, strain PBS2, hits give low values
[33] = locus YJL157C, strain FAR1, hits give low values
[34] = locus YJR016C, strain ILV3, hits give low values
[35] = locus YJR066W, strain TOR1 (second series), hits give low values
[36] = locus YJR066W, strain TOR1, hits give low values
[37] = locus YKL048C, strain ELM1, hits give low values
[38] = locus YKL067W, strain YNK1, hits give low values
[39] = locus YKL101W, strain HSL1, hits give low values
[40] = locus YKL193C, strain SDS22, hits give low values
[41] = locus YKL203C, strain TOR2, hits give low values
[42] = locus YLR113W, strain HOG1, hits give low values
[43] = locus YLR133W, strain CKI1, hits give low values
[44] = locus YLR403W, strain SFP1, hits give low values
[45] = locus YML070W, strain DAK1, hits give low values
[46] = locus YMR001C, strain CDC5, hits give low values
[47] = locus YMR205C, strain PFK2 (second series), hits give low values
[48] = locus YMR277W, strain FCP1, hits give low values
[49] = locus YNL006W, strain LST8, hits give low values
[50] = locus YNL020C, strain ARK1, hits give low values
[51] = locus YNL161W, strain CBK1, hits give low values
[52] = locus YNL183C, strain NPR1, hits give low values
[53] = locus YNL207W, strain RIO2, hits give low values
[54] = locus YNL222W, strain SSU72, hits give low values
[55] = locus YNL307C, strain MCK1 (second series), hits give low values
[56] = locus YOL078W, strain AVO1, hits give low values
[57] = locus YOL136C, strain PFK27, hits give low values
[58] = locus YOR061W, strain CKA2, hits give low values
[59] = locus YOR119C, strain RIO1, hits give low values
[60] = locus YOR231W, strain MKK1, hits give low values
[61] = locus YOR329C, strain SCD5, hits give low values
[62] = locus YPL031C, strain PHO85, hits give low values
[63] = locus YPL153C, strain RAD53, hits give low values
[64] = locus YPL204W, strain HRR25, hits give low values
[65] = locus YPL209C, strain IPL1, hits give low values
[66] = locus YPL256C, strain CLN2, hits give low values
[67] = locus YPR025C, strain CCL1, hits give low values
[68] = locus YPR106W, strain ISR1, hits give low values
[69] = locus YPR111W, strain DBF20, hits give low values
[70] = strain NNK1, hits give low values
[71] = strain TSCII, hits give low values

Measured: normalized growth

C[C@@H](Nc1ncnc2sc3c(c12)CCCC3)c1ccccc1
inactive: [1] 0.955 | [2] 0.955 | [3] 0.953 | [4] 0.958 | [5] 0.942 | [6] 0.961 | [7] 0.954 | [8] 0.945 | [9] 0.95 | [10] 0.951 | [11] 0.904 | [12] 0.963 | [13] 0.94 | [14] 0.963 | [15] 0.932 | [16] 0.895 | [17] 0.928 | [18] 0.951 | [19] 0.949 | [20] 0.958 | [21] 0.941 | [22] 0.951 | [23] 0.913 | [24] 0.954 | [25] 0.901 | [26] 0.924 | [27] 0.914 | [28] 0.944 | [29] 0.877 | [30] 0.954 | [31] 0.931 | [32] 0.889 | [33] 0.916 | [34] 0.963 | [35] 0.901 | [36] 0.969 | [37] 0.907 | [38] 0.917 | [39] 0.891 | [40] 0.953 | [41] 0.967 | [43] 0.919 | [44] 0.89 | [45] 0.893 | [46] 0.951 | [47] 0.919 | [48] 0.951 | [49] 0.956 | [50] 0.915 | [51] 0.954 | [52] 0.918 | [53] 0.944 | [54] 0.949 | [55] 0.912 | [56] 0.955 | [57] 0.893 | [58] 0.916 | [59] 0.979 | [60] 0.844 | [61] 0.959 | [62] 0.942 | [63] 0.918 | [64] 0.932 | [65] 0.947 | [67] 0.949 | [68] 0.93 | [69] 0.922 | [70] 0.929 | [71] 0.951
active: [42] 0.766 | [66] 0.787

CC(C)N(CCC(=O)c1ccc2ccccc2c1)Cc1ccccc1
active: locus YAL013W, strain DEP1, hits give low values 0.086 | locus YAL040C, strain CLN3, hits give low values 0.0757 | locus YCL061C, strain MRC1 (second series), hits give low values 0.0525 | locus YDR150W, strain NUM1, hits give low values 0.058 | locus YDR363W, strain ESC2, hits give low values 0.141 | locus YER002W, strain NOP16, hits give low values 0.0619 | locus YGR078C, strain PAC10, hits give low values 0.107 | locus YJR075W, strain HOC1, hits give low values 0.0706 | locus YMR307W, strain GAS1, hits give low values 0.0933 | locus YNL128W, strain TEP1, hits give low values 0.0691 | locus YNL153C, strain GIM3, hits give low values 0.0944 | locus YNL175C, strain NOP13, hits give low values 0.111 | locus YNL197C, strain WHI3, hits give low values 0.534 | locus YNL224C, strain SQS1, hits give low values 0.0703 | locus YOR083W, strain WHI5 (second series), hits give low values 0.124

CC1CCC(C(C)C)C(N(Cc2ccccc2)C(=O)c2ccccc2)C1 (stereo unspecified)
inactive: [1] 0.996 | [2] 0.987 | [3] 0.986 | [4] 0.98 | [5] 0.986 | [6] 0.987 | [7] 0.994 | [8] 0.974 | [9] 0.986 | [10] 0.984 | [11] 0.961 | [12] 0.985 | [13] 0.991 | [14] 0.98 | [15] 0.98 | [16] 0.97 | [17] 0.978 | [18] 0.985 | [19] 0.994 | [20] 0.985 | [21] 0.954 | [22] 0.981 | [23] 0.963 | [24] 0.969 | [25] 0.946 | [26] 1.01 | [27] 1 | [28] 1.01 | [29] 0.911 | [30] 0.987 | [31] 0.923 | [32] 0.923 | [33] 0.979 | [34] 0.992 | [35] 0.959 | [36] 1.01 | [37] 0.958 | [38] 0.967 | [39] 0.932 | [40] 0.994 | [41] 1.01 | [42] 0.922 | [43] 0.945 | [44] 0.913 | [45] 0.961 | [46] 0.992 | [47] 0.976 | [48] 0.987 | [49] 0.988 | [50] 0.956 | [51] 0.984 | [52] 0.975 | [53] 0.979 | [54] 0.99 | [55] 0.898 | [56] 0.981 | [57] 0.925 | [58] 0.971 | [59] 1.05 | [60] 0.977 | [61] 0.991 | [62] 0.981 | [63] 0.983 | [64] 0.952 | [65] 0.986 | [66] 1.04 | [67] 0.988 | [68] 0.976 | [69] 0.948 | [70] 0.965 | [71] 0.985

CNCC[C@H](Oc1cccc2ccccc12)c1cccs1
inactive: [26] 0.991 | [27] 0.993 | [31] 1 | [36] 0.924 | [42] 1.02 | [52] 0.938 | [60] 0.988 | [66] 0.987

CNC(=O)Sc1c(-c2ccc(Cl)cc2)nn(C(=O)NC)c1SC
active: [11] 0.319 | [15] 0.428 | [16] 0.199 | [17] 0.485 | [21] 0.264 | [23] 0.413 | [24] 0.315 | [25] 0.266 | [26] 0.335 | [27] 0.324 | [28] 0.353 | [29] 0.446 | [31] 0.256 | [33] 0.315 | [35] 0.286 | [36] 0.302 | [37] 0.545 | [38] 0.335 | [39] 0.378 | [41] 0.491 | [42] 0.284 | [43] 0.397 | [44] 0.482 | [45] 0.297 | [47] 0.461 | [50] 0.342 | [52] 0.274 | [55] 0.233 | [57] 0.316 | [58] 0.355 | [59] 0.467 | [60] 0.315 | [62] 0.422 | [63] 0.337 | [64] 0.399 | [66] 0.368
inactive: [1] 0.979 | [2] 0.961 | [3] 0.949 | [4] 0.952 | [5] 0.961 | [6] 0.949 | [7] 0.941 | [8] 0.958 | [9] 0.94 | [10] 0.978 | [12] 0.939 | [13] 0.985 | [14] 0.952 | [18] 0.962 | [19] 0.974 | [20] 0.946 | [22] 0.985 | [30] 0.934 | [32] 0.911 | [34] 0.969 | [40] 0.97 | [46] 0.971 | [48] 0.979 | [49] 0.971 | [51] 0.954 | [53] 0.964 | [54] 0.969 | [56] 0.981 | [61] 0.977 | [65] 0.97 | [67] 0.973 | [68] 0.994 | [69] 0.982 | [70] 0.996 | [71] 0.977
